# Assay results reported in PubChem BioAssay (NCATS).
# Records with an inconclusive call do not appear. A number with no mark means an inactive call. Active and inactive are the calls of the source. The call rests on the fitted dose curve; in most records, active means well fitted inhibition curve with a large enough effect; inconclusive means small, poorly fitted or top-dose-only effect; inactive means flat fitted curve, though single readings scatter.
# System: ATS95
# Assay: qHTS profiling for inhibitors of Plasmodium falciparum proliferation (AID 504749); further: nearly all actives have a fitted effect of over 60% in size;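 on activity, negative = inhibition: 0% = DMSO vehicle and full inhibition = artemisinin control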
# Details: P. falciparum in erythrocytes, SYBR Green DNA, 72 h; series mostly up to 28.7 µM; activity, negative = inhibition: at the top concentration
# How it was run: (§1)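 SYBR Green fluorescence (ex 485 nm, em 535 nm) reports parasite DNA after 72 h compound exposure of infected red cells at 0.3% parasitemia, 2.5% hematocrit; signal normalized to 0.29 uM artemisinin and vehicle wells.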
# Potency means the concentration at half of the fitted maximal effect.
SMILES,"activity, negative = inhibition",Potency
CC(C)OC(=O)C(C(=O)OC(C)C)=C1SC=CS1,2.21%,
CC[C@H](NC(C)C)[C@H](O)c1ccc(O)c2[nH]c(=O)ccc12,0.429%,
NC(=O)c1cccnc1,4.65%,
Cc1ccnc2c1NC(=O)c1cccnc1N2C1CC1,-0.31%,
O=P(O)(O)C(O)(Cc1cccnc1)P(=O)(O)O,-1.83%,
CCc1c2c(nc3ccc(OC(=O)N4CCC(N5CCCCC5)CC4)cc13)-c1cc3c(c(=O)n1C2)COC(=O)[C@]3(O)CC,-0.805%,
C#CCN[C@@H]1CCc2ccccc21,5.93%,
CNS(=O)(=O)Cc1ccc2[nH]cc(CCN(C)C)c2c1,15.1%,
Cc1noc(NS(=O)(=O)c2ccc(N)cc2)c1C,-5.52%,
COc1c(N2CCNC(C)C2)c(F)cc2c(=O)c(C(=O)O)cn(C3CC3)c12 (configuration not stated),-21%,
CCCN[C@H]1CCc2nc(N)sc2C1,1.2%,
CN1CCN(c2c(F)cc3c(=O)c(C(=O)O)cn4c3c2OCN4C)CC1,9.49%,
COc1cc(NCc2ccc3nc(N)nc(N)c3c2C)cc(OC)c1OC,,631 nM (active)
Cc1cccc(Nc2ccncc2S(=O)(=O)NC(=O)NC(C)C)c1,-2.02% [at 12.8 µM],
CC1=NN(c2ccccc2)C(=O)C1,4.54%,
CCN(C)C(=O)Oc1cccc([C@H](C)N(C)C)c1,-4.81%,
CN(C)c1ccc(C(=C2C=CC(=[N+](C)C)C=C2)c2ccc(N(C)C)cc2)cc1,,501 nM (active)
NCCCC(O)(P(=O)(O)O)P(=O)(O)O,1.48%,
COc1ccc(C(=O)CC(=O)c2ccc(C(C)(C)C)cc2)cc1,4.19%,
Cn1nnc2c(C(N)=O)ncn2c1=O,-0.198%,
O=NN(CCCl)C(=O)NC1CCCCC1,2.1%,
Cc1nnc(NS(=O)(=O)c2ccc(N)cc2)s1,8.43%,
Cc1ncc([N+](=O)[O-])n1CCO,-3.15%,
CCOCC(O)COc1ccc(NC(=O)CC[S+](C)C)cc1 (configuration not stated),2.43%,
CCOc1cc(N)c(Cl)cc1C(=O)NCC1CN(Cc2ccc(F)cc2)CCO1 (configuration not stated),,10000 nM (active)
S=P(N1CC1)(N1CC1)N1CC1,2.14%,
COc1cnc(NS(=O)(=O)c2ccc(N)cc2)nc1,3.74% [at 12.8 µM],
CC[C@H](C)C(=O)O[C@H]1C[C@@H](C)C=C2C=C[C@H](C)[C@H](CC[C@@H]3C[C@@H](O)CC(=O)O3)[C@H]21,-22.4%,
CCCc1cc(C(N)=S)ccn1,1.97%,

# System: C2A
# Assay: as above
# Details: P. falciparum in erythrocytes, SYBR Green DNA, 72 h; series mostly up to 28.7 µM; activity, negative = inhibition: at the top concentration
# How it was run: as §1
SMILES,"activity, negative = inhibition",Potency
CC(C)OC(=O)C(C(=O)OC(C)C)=C1SC=CS1,-0.187%,
CC[C@H](NC(C)C)[C@H](O)c1ccc(O)c2[nH]c(=O)ccc12,-2.04%,
NC(=O)c1cccnc1,1.85%,
Cc1ccnc2c1NC(=O)c1cccnc1N2C1CC1,7.62%,
O=P(O)(O)C(O)(Cc1cccnc1)P(=O)(O)O,4.7%,
CCc1c2c(nc3ccc(OC(=O)N4CCC(N5CCCCC5)CC4)cc13)-c1cc3c(c(=O)n1C2)COC(=O)[C@]3(O)CC,-8.7%,
C#CCN[C@@H]1CCc2ccccc21,-5.45%,
CNS(=O)(=O)Cc1ccc2[nH]cc(CCN(C)C)c2c1,-0.909%,
Cc1noc(NS(=O)(=O)c2ccc(N)cc2)c1C,1.04%,
COc1c(N2CCNC(C)C2)c(F)cc2c(=O)c(C(=O)O)cn(C3CC3)c12 (configuration not stated),-25%,
CCCN[C@H]1CCc2nc(N)sc2C1,0.667%,
CN1CCN(c2c(F)cc3c(=O)c(C(=O)O)cn4c3c2OCN4C)CC1,2.89%,
COc1cc(NCc2ccc3nc(N)nc(N)c3c2C)cc(OC)c1OC,,631 nM (active)
Cc1cccc(Nc2ccncc2S(=O)(=O)NC(=O)NC(C)C)c1,-3.58% [at 12.8 µM],
CC1=NN(c2ccccc2)C(=O)C1,3.92%,
CCN(C)C(=O)Oc1cccc([C@H](C)N(C)C)c1,-2.8%,
CN(C)c1ccc(C(=C2C=CC(=[N+](C)C)C=C2)c2ccc(N(C)C)cc2)cc1,,355 nM (active)
NCCCC(O)(P(=O)(O)O)P(=O)(O)O,2.11%,
COc1ccc(C(=O)CC(=O)c2ccc(C(C)(C)C)cc2)cc1,-3.91%,
Cn1nnc2c(C(N)=O)ncn2c1=O,-10%,
O=NN(CCCl)C(=O)NC1CCCCC1,-2.18%,
Cc1nnc(NS(=O)(=O)c2ccc(N)cc2)s1,6.16%,
Cc1ncc([N+](=O)[O-])n1CCO,2.15%,
CCOCC(O)COc1ccc(NC(=O)CC[S+](C)C)cc1 (configuration not stated),4.31%,
CCOc1cc(N)c(Cl)cc1C(=O)NCC1CN(Cc2ccc(F)cc2)CCO1 (configuration not stated),,11200 nM (active)
S=P(N1CC1)(N1CC1)N1CC1,-0.509%,
COc1cnc(NS(=O)(=O)c2ccc(N)cc2)nc1,-13.6% [at 12.8 µM],
CC[C@H](C)C(=O)O[C@H]1C[C@@H](C)C=C2C=C[C@H](C)[C@H](CC[C@@H]3C[C@@H](O)CC(=O)O3)[C@H]21,-5.7%,
CCCc1cc(C(N)=S)ccn1,5.39%,

# System: CP185
# Assay: as above
# Details: P. falciparum in erythrocytes, SYBR Green DNA, 72 h; series mostly up to 28.7 µM; activity, negative = inhibition: at the top concentration
# How it was run: as §1
SMILES,"activity, negative = inhibition",Potency
CC(C)OC(=O)C(C(=O)OC(C)C)=C1SC=CS1,10.4%,
CC[C@H](NC(C)C)[C@H](O)c1ccc(O)c2[nH]c(=O)ccc12,0.512%,
NC(=O)c1cccnc1,3.41%,
Cc1ccnc2c1NC(=O)c1cccnc1N2C1CC1,4.93%,
O=P(O)(O)C(O)(Cc1cccnc1)P(=O)(O)O,5.42%,
CCc1c2c(nc3ccc(OC(=O)N4CCC(N5CCCCC5)CC4)cc13)-c1cc3c(c(=O)n1C2)COC(=O)[C@]3(O)CC,0.109%,
C#CCN[C@@H]1CCc2ccccc21,12.6%,
CNS(=O)(=O)Cc1ccc2[nH]cc(CCN(C)C)c2c1,-1.54%,
Cc1noc(NS(=O)(=O)c2ccc(N)cc2)c1C,10.5%,
COc1c(N2CCNC(C)C2)c(F)cc2c(=O)c(C(=O)O)cn(C3CC3)c12 (configuration not stated),-19.9%,
CCCN[C@H]1CCc2nc(N)sc2C1,11.7%,
CN1CCN(c2c(F)cc3c(=O)c(C(=O)O)cn4c3c2OCN4C)CC1,-5.35%,
COc1cc(NCc2ccc3nc(N)nc(N)c3c2C)cc(OC)c1OC,,562 nM (active)
Cc1cccc(Nc2ccncc2S(=O)(=O)NC(=O)NC(C)C)c1,1.6% [at 12.8 µM],
CC1=NN(c2ccccc2)C(=O)C1,1.98%,
CCN(C)C(=O)Oc1cccc([C@H](C)N(C)C)c1,4.52%,
CN(C)c1ccc(C(=C2C=CC(=[N+](C)C)C=C2)c2ccc(N(C)C)cc2)cc1,,398 nM (active)
NCCCC(O)(P(=O)(O)O)P(=O)(O)O,4.37%,
COc1ccc(C(=O)CC(=O)c2ccc(C(C)(C)C)cc2)cc1,0.521%,
Cn1nnc2c(C(N)=O)ncn2c1=O,11.8%,
O=NN(CCCl)C(=O)NC1CCCCC1,6.41%,
Cc1nnc(NS(=O)(=O)c2ccc(N)cc2)s1,16%,
Cc1ncc([N+](=O)[O-])n1CCO,4.07%,
CCOCC(O)COc1ccc(NC(=O)CC[S+](C)C)cc1 (configuration not stated),5.22%,
CCOc1cc(N)c(Cl)cc1C(=O)NCC1CN(Cc2ccc(F)cc2)CCO1 (configuration not stated),,10000 nM (active)
S=P(N1CC1)(N1CC1)N1CC1,0.47%,
COc1cnc(NS(=O)(=O)c2ccc(N)cc2)nc1,3.95% [at 12.8 µM],
CC[C@H](C)C(=O)O[C@H]1C[C@@H](C)C=C2C=C[C@H](C)[C@H](CC[C@@H]3C[C@@H](O)CC(=O)O3)[C@H]21,1.86%,
CCCc1cc(C(N)=S)ccn1,1.43%,
